TbPYK inhibitor – blocks Trypanosoma brucei pyruvate kinase; Q57TT1; hit rate 0.12% among 410,000; TbPYK enzyme, Kinase-Glo Plus ATP luminescence, 45 min; AID 624173; Potency, µM (series often up to 76.8 µM), for inactives: at the top dose activity, negative = inhibition, usual class: inhibitors; also: nearly all actives have a fitted effect of over 50% in size
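In this concentration-response screen, enzyme-free wells defined baseline while DMSO plates tracked drift. Each reaction combined TbPYK, substrate, compound and 130 uM ADP for 45 min at room temperature. Kinase-Glo Plus luminescence gave the signal.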
Sm TGR block – S. mansoni TGR enzyme inhibition | Q962Y6 | purified TGR, DTNB reduction, TNB absorbance 405 nm | Potency, µM (doses to about 114 µM), for the others: top-dose activity change, negative = inhibition, hits mostly inhibitors | hit rate 3% among 360,000; also: nearly all actives have a fitted effect of over 60% in size
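Kinetic colorimetric format: TGR-catalysed, NADPH-driven DTNB reduction monitored via TNB absorbance. Enzyme dispensed at 20 nM; compound exposure 15 min at room temperature before reaction start.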
FMDV inh – antivirals against foot and mouth disease virus; hit rate 1.2% among 410,000; Potency, µM (series often up to 57.9 µM), without a hit: top-dose activity change, negative = inhibition, hits mostly inhibitors; AID 1159524; FMDV antiviral cell-based qHTS; calls by dose curve; tested in HEK293T cells; also: read-out not given here; nearly all actives have a fitted effect of over 45% in size
RE007 growth inh – less growth of the S. pombe RE007 Vpr strain; hit rate 0.21% among 360,000; S. pombe RE007 Vpr strain, BacTiter-Glo ATP luminescence, 24 h; AID 651644; Potency, µM (titrated, usually from 92.2 µM), without a hit: at the highest dose activity change, negative = less growth, actives largely listed as inhibitors; active = well fitted falling curve with a large enough effect; inconclusive = small, poorly fitted or top-dose-only effect; inactive = no such curve, though single readings can be large or run the other way; also: nearly all actives have a fitted effect of over 50% in size
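Fission yeast RE007 carrying one integrated HIV-1 vpr copy, seeded at OD 0.01 in PMG+AL medium with 23 nL pinned compound. Grown 24 h at 30 degrees; viability read by BacTiter-Glo luminescence after 5 min.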
The depositor's hits bear a star; ? = inconclusive; · = not tested or not shown; [ ] = dose if it differs, or a comment. The list is not random: actives were taken first. Their share in the collection is about 3.7%. Unless noted, calls follow the shape of the dose curve; as a rule, active = well fitted curve in the direction sought with a large enough effect; inconclusive = small, poorly fitted or top-dose-only effect, or another doubt; inactive = no such curve, though single readings can be large; an effect the other way counts as inactive or inconclusive. % is scaled to controls: 0 for no effect and ±100 for the full control effect; potency is read from the fitted curve at half-maximal effect.

SMILES	TbPYK inhibitor	Sm TGR block	FMDV inh	RE007 growth inh
C=CC[C@]12CC=CC(=O)[C@@]1(O)O[C@H](c1ccc(OC)c(OC)c1)[C@H]2C	0.7%	·	20µM*	-20.5%
Cc1ccc(N)c(C)c1	1.2%	-2.5%	0.0%	10.7%
CCc1c(C)c2ccc3c(c2oc1=O)CN(Cc1ccccc1)CO3	5.2%	-9.9%	-1.8%	·
O=C(COC(=O)c1ccc[nH]c1=O)Nc1ccc(N2CCCCC2)cc1	-12.2%	·	2.51µM*	1.0%
Cc1ccc(-c2cc(-c3ccc(C)o3)nc(N)c2C#N)cc1	28.2µM*	3.16µM*	?	?
Cc1ccn2c(Nc3ccc4c(c3)OCCO4)c(-c3cccs3)nc2c1	-3.0%	-12.0%	28.5%	·
O=C(NCCCn1ccnc1)c1nn2c(C(F)(F)F)cc(-c3ccc(Br)cc3)nc2c1Cl	2.1%	-5.5%	35.5µM*	-6.9%
Cc1cccc(N2CCN(C(=O)c3cc4c(=O)n(C)c5ccccc5c4s3)CC2)c1C	1.2%	4.6%	-0.7%	·
CCS(=O)(=O)c1nc(S(=O)(=O)c2ccc(Cl)cc2)c(NCc2ccccc2Cl)s1	-1.6%	-10.6%	18.4%	·
O=C(O)c1ccccc1Oc1ccc(Oc2ccccc2)cc1	-1.0%	0.0%	9.6%	27.2%
COCCn1c(C)cc(O)c(C(c2ccccc2)N2CCN(c3ccc(F)cc3)CC2)c1=O (configuration not stated)	4.8%	3.16µM*	-4.5%	·
O=C(Nc1ccccc1)C1Cc2ccccc2CN1C(=O)c1ccco1 (configuration not stated)	-18.3%	39.8µM*	63.2%	18.5%
NC(=O)c1sc2nc(-c3ccco3)ccc2c1N	-16.0%	?	26.7%	-1.0%
COc1ccccc1C(C[N+](=O)[O-])c1c(N)n(C)c(=O)n(C)c1=O (configuration not stated)	2.0%	-10.9%	31.6µM*	35.5µM*
CC(C)c1ccc(NC(=O)c2cnc3sc(N4CCOCC4)nn3c2=O)cc1	1.7%	-6.5%	?	·
CCCS(=O)(=O)NCc1c(C)ncc2c1CCN(C(=O)/C=C/c1ccccc1)C2	·	·	-8.9%	·
COc1ccc(NC(=O)Nc2cc(C)cc(C)c2)cn1	1.3%	3.9%	-3.1%	1.3%
Cc1ncc2c(c1CNS(=O)(=O)N(C)C)CCN(C(=O)/C=C/c1cccc(F)c1)C2	·	·	0.5%	·
COC(=O)CSc1ncnc2c1sc1nc(-c3ccco3)c3c(c12)CC(C)(C)OC3	·	3.98µM*	·	·
CC1(C)CC(=O)C(N=Nc2cc(S(=O)(=O)N3CCOCC3)ccc2Cl)=C(O)C1	5.5%	10µM*	0.7%	16.7%
CCOC(=O)c1cnc(-c2ccccc2)nc1N1CCOCC1	29.6%	-1.5%	-0.4%	-3.4%
CC(=O)N1CCN(c2nc3cc(C)ccc3cc2CN(C(=O)c2cccc3ccccc23)C2CC2)CC1	·	·	2.5%	·
O=C1CC(N2CCN(c3nc4ccccc4s3)CC2)C(=O)N1Cc1cccs1 (configuration not stated)	-6.5%	11.2µM*	?	-24.2%
COC(=O)C1CCCCN1Cc1ccc2c(c1)CN(C1CCSCC1)CCO2 (configuration not stated)	·	·	-4.9%	·
CCOC(=O)CSc1nc2c(c(-c3ccc(C)o3)c1C#N)CCCC2	-3.2%	44.7µM*	-2.0%	-13.6%
SMILES	TbPYK inhibitor	Sm TGR block	FMDV inh	RE007 growth inh
N/C(=N\OC(=O)c1cccc(C(F)(F)F)c1)c1cnccn1	3.4%	-5.5%	31.6%	20.0%
COc1ccc(CN2Cc3ccccc3OC(c3ccccc3OC)C2)c(O)c1 (configuration not stated)	·	·	-13.6%	·
CC(=O)c1ccc2c(c1)C1C=CCC1C(c1ccc(S(=O)(=O)N3CCOCC3)cc1)N2 (configuration not stated)	-22.6%	28.2µM*	-15.8%	-8.0%
COc1ccc(Cl)cc1-n1c(C)ccc1C	-6.6%	50.1µM*	-8.6%	-1.5%
COC(=O)c1c(-c2ccc3ccccc3c2)csc1NC(=O)Cc1ccc(OC)c(OC)c1	5.0%	9.9%	10µM*	8.0%
Oc1[nH]c2ccc(Br)cc2c1N=NC(=S)N1CCOCC1	?	19.8%	3.16µM*	13.2%
CC(=O)C(C(C)=O)c1c(Cl)c(O)c(O)c2c(C(=O)c3ccccc3)coc12	?	2.51µM*	?	6.6%
COc1ccc(C(=O)/C=C/C(=O)N(Cc2ccccc2OC)C(C(=O)NC2CCCCC2)c2ccncc2)c(O)c1 (configuration not stated)	-14.0%	-11.6%	13.1%	-7.5%
O=C(Nc1ccccc1F)c1ccc2c(Cl)c3c(nc2c1)CCC3	?	2.5%	10µM*	·
CCN(CC(=O)NCc1cccs1)C(=O)c1ccc(C)o1	0.2%	·	-1.7%	-10.1%
CC(=O)Nc1cc(-c2ccc(C(=O)NC3CC3)cc2)cn2c(-c3cccc(C(F)(F)F)c3)cnc12	5.6%	·	25.1µM*	-4.2%
Cc1ccc2c(c1)Oc1ccc([N+](=O)[O-])cc1C(=O)N2	4.6%	1.3%	-12.2%	4.9%
CNC(=O)C1CC(=O)N(CCc2ccc(OC)c(OC)c2)C(=Nc2ccc(F)cc2)S1 (configuration not stated)	-2.9%	47.1%	-19.3%	6.9%
CCOc1ccc(S(=O)(=O)N2CCN(Cc3nc4ccc(C)cc4o3)CC2)cc1	-2.2%	0.6%	?	·
COc1ccc(CC(=O)Nc2ccc(OC)nc2)cc1	21.7%	3.9%	38.3%	-2.1%
O=C(/C=C/c1ccc(Cl)cc1Cl)N1CCN(c2ccc([N+](=O)[O-])c(N3CCOCC3)c2)CC1	-3.5%	-3.7%	?	-24.4%
CCC1(c2ccccc2)NC(=O)N(Cc2ccc(C(=O)OC)cc2)C1=O (configuration not stated)	-5.2%	-19.3%	-13.3%	-17.2%
C=CCOc1ccccc1CNc1cccc(F)c1	18.9%	-12.8%	-9.2%	15.2%
COc1cc(C2/C(=C(\O)c3ccc4c(c3)CC(C)O4)C(=O)C(=O)N2CCCn2ccnc2)ccc1O (configuration not stated)	-5.5%	-32.7%	-15.8%	-0.6%
Cc1cccc(C)c1NC(=O)CCCSc1nnc(-c2ccc(Cl)cc2)n1-c1ccccc1	-16.4%	-7.1%	14.1µM*	-4.4%
O=C1CC(NCc2ccc(F)cc2)C(=O)N1c1ccccc1 (configuration not stated)	1.9%	·	-9.7%	-10.2%

Screening results (PubChem BioAssay)
